PubChem BioAssay (NCATS)
Records with an inconclusive call do not appear. The source made the active and inactive calls. Calls come from the whole dose curve; as a rule, active = well fitted inhibition curve with a large enough effect; inconclusive = small, poorly fitted or top-dose-only effect; inactive = flat fitted curve, though single readings scatter.

Tests used:
[1] = qHTS profiling for inhibitors of Plasmodium falciparum proliferation (AID 504749);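 note: 0% = DMSO vehicle and full inhibition = artemisinin control; nearly all actives have a fitted effect of over 60% in size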; conditions: P. falciparum in erythrocytes, SYBR Green DNA, 72 h
Procedure, shortened: (§1)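 Readout was DNA-dye fluorescence from lysed cultures, ex 485/em 535 nm. Parasitized red cells had grown 72 h with compound; data scaled between 0.29 uM artemisinin and DMSO wells and corrected using vehicle-only plates.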

3D7 = experiment: as above; conditions: P. falciparum in erythrocytes, SYBR Green DNA, 72 h; series mostly up to 28.7 µM
Procedure, shortened: as §1

7G8 = experiment: as above; conditions: P. falciparum in erythrocytes, SYBR Green DNA, 72 h; series mostly up to 28.7 µM
Procedure, shortened: as §1

AA1029 = experiment: as above; conditions: P. falciparum in erythrocytes, SYBR Green DNA, 72 h; series mostly up to 28.7 µM
Procedure, shortened: as §1

AS120 = experiment: as above; conditions: P. falciparum in erythrocytes, SYBR Green DNA, 72 h; series mostly up to 28.7 µM
Procedure, shortened: as §1

ATS189 = experiment: as above; conditions: P. falciparum in erythrocytes, SYBR Green DNA, 72 h; series mostly up to 28.7 µM
Procedure, shortened: as §1

ATS95 = experiment: as above; conditions: P. falciparum in erythrocytes, SYBR Green DNA, 72 h; series mostly up to 28.7 µM
Procedure, shortened: as §1

C2A = experiment: as above; conditions: P. falciparum in erythrocytes, SYBR Green DNA, 72 h; series mostly up to 28.7 µM
Procedure, shortened: as §1

CP185 = experiment: as above; conditions: P. falciparum in erythrocytes, SYBR Green DNA, 72 h; series mostly up to 28.7 µM
Procedure, shortened: as §1

CP191 = experiment: as above; conditions: P. falciparum in erythrocytes, SYBR Green DNA, 72 h; series mostly up to 28.7 µM
Procedure, shortened: as §1

CP192 = experiment: as above; conditions: P. falciparum in erythrocytes, SYBR Green DNA, 72 h; series mostly up to 28.7 µM
Procedure, shortened: as §1

CP194 = experiment: as above; conditions: P. falciparum in erythrocytes, SYBR Green DNA, 72 h; series mostly up to 28.7 µM
Procedure, shortened: as §1

[2] = at 28.7 µM (top of the series), parasite line A
[3] = at 28.7 µM (top of the series), parasite line B

CN1C(=O)OC(C)(C)C1=O
inactive: activity, negative = inhibition ([1]; at 12.8 µM (top of the series), parasite line A) -13.9% | activity, negative = inhibition ([1]; at 12.8 µM (top of the series), parasite line B) 4.58% | Potency (3D7) | Potency (7G8) | Potency (AA1029) | Potency (AS120) | Potency (ATS189) | Potency (ATS95) | Potency (C2A) | Potency (CP185) | Potency (CP191) | Potency (CP192) | Potency (CP194)

c1ccc2c(c1)OCC(CN1CCCCC1)O2 (centres undefined)
inactive: activity, negative = inhibition [1, 2] 4.84% | activity, negative = inhibition [1, 3] 0.843% | Potency (3D7) | Potency (7G8) | Potency (AA1029) | Potency (AS120) | Potency (ATS189) | Potency (ATS95) | Potency (C2A) | Potency (CP185) | Potency (CP191) | Potency (CP192) | Potency (CP194)

O=C(/C=C/c1cccc(F)c1)NC1CC1
inactive: activity, negative = inhibition [1, 2] -17.7% | activity, negative = inhibition [1, 3] -9.61% | Potency (3D7) | Potency (7G8) | Potency (AA1029) | Potency (AS120) | Potency (ATS189) | Potency (ATS95) | Potency (C2A) | Potency (CP185) | Potency (CP191) | Potency (CP192) | Potency (CP194)

O=C(O)/C=C/C(=O)Nc1ccc(S(=O)(=O)Nc2nccs2)cc1
inactive: activity, negative = inhibition [1, 2] 17.5% | activity, negative = inhibition [1, 3] -1.66% | Potency (3D7) | Potency (7G8) | Potency (AA1029) | Potency (AS120) | Potency (ATS189) | Potency (ATS95) | Potency (C2A) | Potency (CP185) | Potency (CP191) | Potency (CP192) | Potency (CP194)

CC(C)c1nc(N(C)S(C)(=O)=O)nc(-c2ccc(F)cc2)c1/C=C/C(O)CC(O)CC(=O)O (centres undefined)
inactive: activity, negative = inhibition [1, 2] 3.93% | activity, negative = inhibition [1, 3] -1.83% | Potency (3D7) | Potency (7G8) | Potency (AA1029) | Potency (AS120) | Potency (ATS189) | Potency (ATS95) | Potency (C2A) | Potency (CP185) | Potency (CP191) | Potency (CP192) | Potency (CP194)

CCCCC[C@H](O)/C=C/[C@H]1[C@H](O)CC(=O)[C@@H]1C/C=C\CCCC(=O)O
inactive: activity, negative = inhibition [1, 2] 7.21% | activity, negative = inhibition [1, 3] 0.0897% | Potency (3D7) | Potency (7G8) | Potency (AA1029) | Potency (AS120) | Potency (ATS189) | Potency (ATS95) | Potency (C2A) | Potency (CP185) | Potency (CP191) | Potency (CP192) | Potency (CP194)

CCN(CC)C(=O)c1cccnc1
inactive: activity, negative = inhibition [1, 2] 10.9% | activity, negative = inhibition [1, 3] 11.6% | Potency (3D7) | Potency (7G8) | Potency (AA1029) | Potency (AS120) | Potency (ATS189) | Potency (ATS95) | Potency (C2A) | Potency (CP185) | Potency (CP191) | Potency (CP192) | Potency (CP194)

c1ccc2ccccc2c1
inactive: activity, negative = inhibition [1, 2] 8.79% | activity, negative = inhibition [1, 3] 4.51% | Potency (3D7) | Potency (7G8) | Potency (AA1029) | Potency (AS120) | Potency (ATS189) | Potency (ATS95) | Potency (C2A) | Potency (CP185) | Potency (CP191) | Potency (CP192) | Potency (CP194)

O=c1[nH]c(=O)n([C@H]2C[C@H](O)[C@@H](CO)O2)cc1/C=C/Br
inactive: activity, negative = inhibition [1, 2] 6.74% | activity, negative = inhibition [1, 3] -10.9% | Potency (3D7) | Potency (7G8) | Potency (AA1029) | Potency (AS120) | Potency (ATS189) | Potency (ATS95) | Potency (C2A) | Potency (CP185) | Potency (CP191) | Potency (CP192) | Potency (CP194)

O=P(O)(O)O
inactive: activity, negative = inhibition [1, 2] 1.79% | activity, negative = inhibition [1, 3] 16.4% | Potency (3D7) | Potency (7G8) | Potency (AA1029) | Potency (AS120) | Potency (ATS189) | Potency (ATS95) | Potency (C2A) | Potency (CP185) | Potency (CP191) | Potency (CP192) | Potency (CP194)

CC(C)c1ncc([N+](=O)[O-])n1C
inactive: activity, negative = inhibition [1, 2] 8.33% | activity, negative = inhibition [1, 3] 4.53% | Potency (3D7) | Potency (7G8) | Potency (AA1029) | Potency (AS120) | Potency (ATS189) | Potency (ATS95) | Potency (C2A) | Potency (CP185) | Potency (CP191) | Potency (CP192) | Potency (CP194)

Cc1nc(NS(=O)(=O)c2ccc(N)cc2)nc(C)c1Br
inactive: activity, negative = inhibition [1, 2] 7.52% | activity, negative = inhibition [1, 3] -0.222% | Potency (3D7) | Potency (7G8) | Potency (AA1029) | Potency (AS120) | Potency (ATS189) | Potency (ATS95) | Potency (C2A) | Potency (CP185) | Potency (CP191) | Potency (CP192) | Potency (CP194)

CC(C)=CCC/C(C)=C/CC/C(C)=C/CC/C=C(\C)CC/C=C(\C)CCC=C(C)C
inactive: activity, negative = inhibition [1, 2] 0.919% | activity, negative = inhibition [1, 3] 12.5% | Potency (3D7) | Potency (7G8) | Potency (AA1029) | Potency (AS120) | Potency (ATS189) | Potency (ATS95) | Potency (C2A) | Potency (CP185) | Potency (CP191) | Potency (CP192) | Potency (CP194)
